From PubChem BioAssay
The list is not random: actives were taken first. Their share in the collection is about 3.5%.
MITF primary – blocks human microphthalmia-associated transcription factor; 650,000 compounds, 0.91% hits; inhibition, % at 2.6 µM; O75030; AlphaScreen MITF homodimerization, bead proximity signal; in the data active = inhibition above about 50%;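 also: 0% = vehicle wells with protein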
TEAD-YAP inh – TEAD-YAP interaction inhibition; HEK-TIYL cells, TEAD-Gal4/YAP UAS-luciferase luminescence; inhibition, % at 9.12 µM; 640,000 compounds, 1.4% hits; AID 1259422; in the data active = inhibition above about 32%;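 also: 0% = median of test compound wells and 100% = reference inhibitor wells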
FBW7 activator – activators of human E3 ligase FBW7; normalized activity (activation), % at 26.1 µM; AlphaScreen FBW7–phospho-cyclin E peptide binding, activator screen; Q969H0; 650,000 compounds, 0.13% hits; in the data active = normalized activity above about 1.9%;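 also: purified mutant Fbw7 with reduced substrate affinity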
GPR151 ag – activators of human GPR151. Q8TDV0. activation, % at 11.2 µM. PathHunter beta-arrestin GPR151 cells, luminescence. AID 1508602. 650,000 compounds, 1% hits; in the data active = activation above about 4.9%;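 also: 0% = median of compound wells and 100% = cells with positive control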
GPR151 conf act – confirmation of human GPR151 activators; shares compounds with GPR151 ag; GPR151 PathHunter beta-arrestin cells, luminescence, 90 min; % of EA-reagent control over plate median; activation, % at 11.2 µM; 6,700 tested, under 10 active; AID 1508609;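 active = mean percent activation across replicates above the confirmation screen cutoff of 4.91%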
GPR119 ag – GPR119 activation, counter-screen for GPR151 activators; shares compounds with GPR151 ag; GPR119 PathHunter beta-arrestin cells, luminescence, 90 min; 0 = compound-well median, 100 = enzyme-acceptor control; activation, % at 11.2 µM; 6,700 compounds, 0.3% hits; AID 1508611;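 active = mean percent activation in the counterscreen above 29.09%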;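 also: counterscreen on off-target GPR119 to flag nonselective hits from the GPR151 activator screen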
Target sequence (Q8TDV5 whole entry, looked up): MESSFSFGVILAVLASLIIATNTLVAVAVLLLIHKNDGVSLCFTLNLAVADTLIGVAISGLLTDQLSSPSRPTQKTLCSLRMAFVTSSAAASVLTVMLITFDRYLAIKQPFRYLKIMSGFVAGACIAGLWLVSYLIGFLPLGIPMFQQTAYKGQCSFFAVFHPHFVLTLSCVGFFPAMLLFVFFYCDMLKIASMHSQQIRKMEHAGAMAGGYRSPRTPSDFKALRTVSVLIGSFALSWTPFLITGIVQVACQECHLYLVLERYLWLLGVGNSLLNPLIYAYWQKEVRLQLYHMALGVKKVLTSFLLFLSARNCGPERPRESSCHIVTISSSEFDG
* = called active by the depositor; / = no result given.

SMILES | MITF primary | TEAD-YAP inh | FBW7 activator | GPR151 ag | GPR151 conf act | GPR119 ag
NNC(=O)CNC(=O)COc1ccc(Cl)cc1Cl | 2 | 5 | 0 | 1 | / | /
CCc1c(C(=O)c2ccc(Cl)cc2)oc2ccc3c(C)cc(=O)oc3c12 | 28 | -6 | 1 | -2 | / | /
Cc1cc(F)ccc1S(=O)(=O)Nc1cc2c(C(=O)O)c(C)oc2c2ccccc12 | 1 | 3 | 0 | 6.4* | 0 | -1
O=C1N[C@H](CO)C(=O)N2CCN(C(=O)OCc3ccccc3)C[C@H]12 | 6 | -2 | -1 | 3 | / | /
Cc1ccc(N/C=C/C(=O)c2cccs2)cc1C | 7 | -24 | 1 | 9.6* | -2 | -20
O=c1cnn(-c2ccccc2)c(-c2ccccc2)c1 | 2 | -7 | 0 | 6.7* | 0 | -2
CCc1c(C)c2ccc(OCC(=O)OC)c(C)c2oc1=O | 2 | 6 | 0 | 5.1* | 0 | -8
O=C(NC1(C(F)(F)F)Oc2ccccc2O1)C(F)(F)F | 7 | -1 | 0 | 6.2* | 1 | -10
CCOC(=O)C1=CN(Cc2ccc(F)cc2)C=C(C(=O)OCC)C1c1ccc(OCc2ccccc2)c(OC)c1 | -26 | 1 | 0 | 14* | 0 | 7
O=C(COc1ccc(Cl)cc1)NCC(c1ccco1)N1CCOCC1 (centres undefined) | 0 | 13 | 0 | 6.2* | 2 | 3
Cc1ccn(CCC(=O)NCC2Cc3cc(-c4cnccn4)cc(Cl)c3O2)n1 (centres undefined) | -9 | -1 | 0 | 12* | 1 | 16
CC(C)(C)C(=O)N1CCN(Cc2nc3ccccc3n2Cc2ccccc2)CC1 | 13 | -25 | 0 | 1 | / | /
Cc1ccc(C)c(OCC(=O)O/N=C(\N)c2ccc(Br)cc2)c1 | -2 | -7 | 0 | 1 | / | /
COc1ccccc1/C=C/C(=O)NCc1ccco1 | 6 | -5 | 0 | 8.9* | -1 | -13
O=[N+]([O-])c1ccccc1OCCOCCOc1ccccc1[N+](=O)[O-] | 3 | -4 | 0 | 0 | / | /
Cc1nc2sc(C(=O)c3ccc(Br)cc3)c(N)c2c(C)c1CC(=O)c1ccccc1 | -2 | -1 | 0 | 7.0* | 0 | -11
Cc1ccc(Oc2nc3ccccn3c(=O)c2/C=C(\C#N)C(=O)N2CCOCC2)cc1 | 3 | 2 | 0 | 4.9* | -1 | -10
Cc1ccc(CNC(=O)c2sccc2-n2cccc2)cc1 | 16 | 2 | 0 | 5.6* | 0 | 7
COc1cccc(CN2CCC(N3CCCCCC3)CC2)c1OC | 13 | 7 | 0 | 0 | / | /
CCN(CC)c1ccc(/C=C2/C(=O)NC(=O)N(Cc3ccc(F)cc3)C2=O)cc1 | 3 | 6 | -1 | 11* | 1 | -1
Cc1[nH]n(-c2ccccc2)c(=O)c1C=Nc1ccc(S(=O)(=O)CCO)cc1 | -1 | 16 | 0 | 1 | / | /
O=C(Nc1ccc(F)c([N+](=O)[O-])c1)C1CC2CCC1C2 (centres undefined) | 1 | 19 | 0 | 0 | / | /
CC1CCC(Nc2nc3ccccc3c3nc(-c4cccnc4)nn23)CC1 (centres undefined) | -1 | -2 | 0 | 8.1* | 1 | 10
COc1ccc(C(=O)N2CCN(Cc3ccccc3)CC2)cc1 | 47 | 1 | 0 | 0 | / | /
CCOc1ccc(-c2cc(C)n3nc(C(=O)Nc4ccc(CC)cc4)cc3n2)cc1 | 3 | -1 | 0 | 1 | / | /
SMILES | MITF primary | TEAD-YAP inh | FBW7 activator | GPR151 ag | GPR151 conf act | GPR119 ag
CN(CCCNC(=O)CCn1c(=O)c2cccn2c2cccnc21)C1CCCCC1 | -3 | 1 | 0 | 5.3* | 1 | -6
Cc1ccc(C2=N/C(=C\c3ccc(Cl)c(Cl)c3)C(=O)O2)cc1C | -2 | 8 | 1 | 1 | / | /
Cc1nnc(CNC(=O)c2cc(-c3ccccc3)nn2C)o1 | 7 | -1 | 1 | 0 | / | /
CCN(C(=O)c1cn(CC)c(=O)c2cc(OC)c(OC)cc12)c1cccc(C)c1 | 4 | 0 | 0 | 0 | / | /
Cc1ccc(S(=O)(=O)/N=c2\sc(C3=c4ccccc4=NC3=O)c(O)n2C)cc1 | 5 | 13 | 0 | 6.8* | 0 | -1
CCCS(=O)(=O)N1CCN(Cc2nc(C(C)(C)C)cs2)CC1 | -2 | -1 | 0 | 8.8* | 1 | 4
O=C(CC1C(=O)NCCN1CC(c1ccccc1)c1ccccc1)NC1CCC(O)CC1 (centres undefined) | 12 | 2 | 0 | 5.3* | -1 | -7
Cc1ccc(C)n1-c1ccc(Cl)cc1O | 0 | 5 | 0 | 0 | / | /
COc1cccc(C(=O)N2CCN(C(=O)c3cccc(Cl)c3)CC2)c1 | 22 | 16 | 0 | 0 | / | /
COC(=O)C1=C(C(=O)OC)[C@@H]2N(C)c3ccccc3[C@@]23CCC(=O)N(CCCOC(C)C)C3=N1 | -4 | / | 0 | 7.2* | -1 | -7
CCOC(=O)c1c(C)n(-c2cccc(Br)c2)c2c1cc(O)c1ccccc12 | -1 | -13 | 0 | -1 | / | /
COc1ccc(C(=O)N2CCNC(=O)C2CC(=O)Nc2ccc(C)c(C)c2)cc1 (centres undefined) | 13 | 10 | 0 | 5.6* | 1 | -6
CCN(CC)c1ccc(C(=O)Nc2nc3c(ccc4ccccc43)s2)cc1 | -3 | 5 | 0 | 0 | / | /
CCOc1ccc(CN2CCN(S(=O)(=O)c3ccccc3[N+](=O)[O-])CC2)cc1OC | 34 | 0 | 0 | 0 | / | /
Cc1ccc(-n2ncc3c(NCc4cccnc4)ncnc32)c(C)c1 | 6 | 2 | 0 | 8.5* | -1 | -3
Cc1ccc(C(C)NC(=O)c2ccoc2C)cc1C (centres undefined) | -3 | 10 | 0 | 0 | / | /
CCS(=O)(=O)N1CCN(Cc2ccc(OC)c(Br)c2)CC1 | 44 | 7 | 0 | 1 | / | /
CC(C)NC(=O)c1cc(=O)[nH]c2ccc(S(=O)(=O)N3CCCCCC3)cc12 | 10 | 4 | 1 | -1 | / | /
CC(=O)c1c(C)[nH]c(C(=O)N2CCN(c3ccccc3F)CC2)c1C | 6 | 4 | 0 | 0 | / | /
N#Cc1ccsc1NC(=O)c1cccc(Cl)c1Cl | -1 | 5 | 0 | -2 | / | /
Cc1ccc(C(=O)CSc2nnc(-c3ccccc3N)n2C)cc1 | -4 | -10 | 0 | 5.9* | 0 | -7
CCOC(=O)c1cnc2cc(C)nn2c1N | 7 | -7 | 0 | 9.4* | 0 | 3
COCc1cc(C)nc2oc(C(=O)c3ccccc3)c(N)c12 | -6 | 6 | 0 | 5.7* | -1 | -11
CC1c2cccn2CCN1S(=O)(=O)c1c(Cl)cccc1Cl (centres undefined) | 16 | 3 | 0 | 0 | / | /
